# Assay results reported in PubChem BioAssay (NCI).
# Where “and” joins values, the source holds several entries; their conditions need not be identical. Identical values can stand only once. About 83,000 compounds went through this panel and 20% of them were active in at least one assay; those are over-represented in the sample as a whole.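 Treatment: one concentration, 48 hours, 96-well format. Scoring: percent growth, with anything below 10 considered active.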 Calls of active or inactive are those of the source.
# Test system: HCC-2998 colon
# Test: NCI-60 one-dose screen, 48 h (100 = growth as untreated, 0 = no growth, -100 = all killed)
# Details: 10 µM unless noted
row,Structure (SMILES),growth
1,O=C(/C=C/Nc1ccc(S(=O)(=O)Nc2ncccn2)cc1)c1ccc(N=Cc2c(O)[nH]c3ccccc23)cc1,109% (inactive)
2,CCCCCN1C(=O)/C(=c2\sc3n(c2=O)C2C(NN=3)N(CC)C(=O)N2CC)c2cccc(C)c21 (stereo not given),86% (inactive)
3,C#C[C@]1(O)CC[C@H]2[C@@H]3CC=C4c5sc(Nc6ncccc6C)nc5CC[C@]4(C)[C@H]3CC[C@@]21C,28.8% (inactive)
4,O=C1CSC(c2cn(-c3ccccc3)nc2-c2ccc(Cl)cc2)N1c1ccccc1 (stereo not given),111% (inactive)
5,CC(=O)Nc1ccccc1-c1nc2ccccc2s1,99.7% (inactive)
6,O=C(/C=C/c1cccc(Br)c1)c1cccc(OCCCCOc2cccc(C(=O)/C=C/c3cccc(Br)c3)c2)c1,118% (inactive)
7,C/C(=C(\c1ccc(O)cc1)c1ccc(OCCN2CCCCCC2)cc1)c1ccc(Cl)cc1,-88.2% (active)
8,Clc1ccc(CSc2nnc(-c3ccc(Cl)cc3)n2-c2ccccc2)cc1,95.8% (inactive)
9,O=C(CCCCCCNC(=O)C(O)(O)C(F)(F)F)Nc1nc2ccccc2s1,-39.8% (active)
10,CC(C)NC(=O)c1cc(-c2ccc(NC(=O)Nc3ccc(F)c(C(F)(F)F)c3)cc2)nc2cccnc12,115% (inactive)
11,COc1ccc(-c2cnc(NC(=O)CCCCCCNC(=O)C(O)(O)C(F)(F)F)s2)cc1,-46.5% (active)
12,C/C=C/CC(C)C(O)[C@H](NC(=O)[C@@H]1CCCN1C(=O)[C@](C)(CC)NC(=O)CCCCCCCCC)C(=O)N[C@@](C)(CC)C(=O)N[C@@H](CCC(N)=O)C(=O)N[C@H](CCC(N)=O)C(=O)NC(C)(C)C(=O)NC(C)(C)C(=O)N[C@@H](CCC(N)=O)C(=O)N[C@H](CC(C)C)C(=O)N[C@H](CO)CC(C)C (stereo not given in full),32.6% (inactive) and -57.5% (active)
13,CC1CC(=O)C2=C(C1)Nc1ccc(Br)cc1CC2c1c[nH]c2ccc(Br)cc12 (stereo not given),69.6% (inactive)
14,CC(C)(C)Nc1nc2c(OCCc3ccccc3)cccn2c1-c1cccc(Oc2ccccc2)c1,21.3% (inactive)
15,CCCC/C(=C\c1ccc(O)c(O)c1)C(=O)NC(Cc1ccccc1)C(=O)C(=O)NCCc1ccc(OC)cc1 (stereo not given),102% (inactive)
16,COC(=O)c1cccc(NC2=C(Cl)C(=O)c3nc(C)ccc3C2=O)c1,105% (inactive)
17,NC1CC2(CCN(c3cnc(C(=O)Nc4cc(F)cc5cccnc45)cn3)CC2)C1,83.7% (inactive)
18,COC(=O)c1ccc(NC2=C(Cl)C(=O)c3nc(C)ccc3C2=O)cc1,102% (inactive)
19,CC(Nc1c(C#N)cnc2ccc(-c3cncc(-c4n[nH]c(=O)o4)c3)cc12)c1ccccc1 (stereo not given),25.8% (inactive)
20,CC(=O)OC[C@]12CC[C@@H](C(=O)/C=C/c3cccnc3)[C@@H]1[C@H]1CC[C@@H]3[C@@]4(C)CC[C@H](OC(C)=O)C(C)(C)[C@@H]4CC[C@@]3(C)[C@]1(C)CC2,-63.2% (active)

row,Structure (SMILES),growth
1,CC(O)c1cccc(/C(N)=N/C(N)=N/c2nc3ccccc3s2)c1 (stereo not given),118% (inactive)
2,CC(C)=CCC[C@](C)(O)[C@H]1CC[C@]2(C)[C@@H]1CC[C@@H]1[C@@]3(C)CC[C@H](N)C(C)(C)[C@@H]3CC[C@]12C,63.3% (inactive)
3,Cc1ccc2c(n1)C(=O)C(Cl)=C(Nc1cccc(C)c1C)C2=O,51.6% (inactive)
4,C[C@]12CC[C@H]3[C@@H](CC=C4C[C@@H](O)CC[C@@]43C)[C@@H]1CC[C@@H]2[C@](C)(O)CCc1cccnc1,86.7% (inactive)
5,CN1CCN(c2ccc(Nc3nc(NCCCNS(=O)(=O)c4ccc(C(F)(F)F)cc4)c4sccc4n3)cc2)CC1,-63.5% (active)
6,Cc1ccc2c(n1)C(=O)C(Cl)=C(Nc1cccc(C(F)(F)F)c1)C2=O,108% (inactive)
7,O=C(CN1CCN(c2cc(=O)[nH]c3ccc(F)cc23)CC1)N(c1ccccc1)c1ccccc1,106% (inactive)
8,Cc1[nH]c(C(=O)Nc2ccc(C(N)=O)cc2N2CCOC(C)C2)c(Cl)c1Cl (stereo not given),105% (inactive)
9,CC1(C)CC[C@]2(C(=O)O)CC[C@]3(C)C(=CC[C@@H]4[C@@]5(C)CC[C@H](NOCCCN)C(C)(C)[C@@H]5CC[C@]43C)[C@@H]2C1,76.3% (inactive)
10,Cc1ccc2c(n1)C(=O)C(Cl)=C(Nc1ccc(C#N)cc1)C2=O,108% (inactive)
11,CC(=O)Nc1nc(C)c(-c2csc(Nc3ccccc3)n2)s1,52.3% (inactive)
12,O=C(/C=C/c1cccc(F)c1)c1cccc(OCCCCOc2cccc(C(=O)/C=C/c3cccc(F)c3)c2)c1,114% (inactive)
13,O=S(=O)(NCCCNc1nccc(-c2[nH]c(-c3ccccc3)nc2-c2ccc(F)c(O)c2)n1)c1ccc(C(F)(F)F)cc1,97.8% (inactive)
14,O=C(CCCCCCNC(=O)C(O)(O)C(F)(F)F)Nc1ncc(-c2ccccc2)s1,-46.1% (active)
15,CN(C)c1ccc(/C=N/Nc2nc(N/N=C/c3ccc(N(C)C)cc3)nc(N3CCCCC3)n2)cc1,103% (inactive)
16,NC1[C@H]2CN(c3cnc(C(=O)Nc4cc(F)cc5cccnc45)cn3)C[C@@H]12 (stereo not given in full),84.3% (inactive)
17,Clc1cccc(/C=N/Nc2nc(N/N=C/c3cccc(Cl)c3)nc(N3CCCCC3)n2)c1,108% (inactive)
18,CC(Nc1ncnc2ccc(-c3cnc4cnccn34)cc12)c1ccccc1 (stereo not given),80.7% (inactive)
19,CN1CCN(c2ccc(Nc3nc(NCCNC(=O)c4ccccc4)c4sccc4n3)cc2)CC1,84% (inactive)
20,O=C(CSc1nc2ccccc2c(=O)n1-c1ccccc1)N/N=C/c1ccc(Oc2ccc(Cl)cc2)cc1,95.4% (inactive)
